The panel holds about 83,000 compounds, 20% with a hit somewhere; the sample as a whole holds those more often.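 Results are percent growth after 48 hours of single-concentration exposure. 100 means growth as in untreated cells, lower positive values show inhibition; negative values down to -100 show cell death.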 Activity calls are given as the source filed them. How the source made its calls: active means growth percent below 10; inactive means the rest.
Tests used:
Assay in all cases: NCI-60 one-dose screen, 48 h (100 = growth as untreated, 0 = no growth, -100 = all killed)
SR leukemia = conditions: 10 µM unless noted
RPMI-8226 leukemia = conditions: 10 µM unless noted
OVCAR-8 ovarian = conditions: 10 µM unless noted
OVCAR-5 ovarian = conditions: 10 µM unless noted
OVCAR-4 ovarian = conditions: 10 µM
SK-OV-3 ovarian = conditions: 10 µM unless noted
IGROV1 ovarian = conditions: 10 µM unless noted
OVCAR-3 ovarian = conditions: 10 µM unless noted
NCI/ADR-RES ovarian = conditions: 10 µM unless noted
HS 578T breast = conditions: 10 µM unless noted

Measured: growth

Cc1cc(C)c(O)c(CNCCCCCCNCc2cc(C)cc(C)c2O)c1
inactive: OVCAR-5 ovarian 13.9% | OVCAR-4 ovarian 46.1% | SK-OV-3 ovarian 84.9% | IGROV1 ovarian 36.4% | OVCAR-3 ovarian 22%
active: SR leukemia -48.3% | RPMI-8226 leukemia -20.8% | OVCAR-8 ovarian -12.4% | NCI/ADR-RES ovarian 8.8%

CCN(CC)c1ccc(/C=C/C=C2\NC(=O)NC2=O)cc1
active: NCI/ADR-RES ovarian 3.98%
inactive: SR leukemia 21.1% | RPMI-8226 leukemia 41% | OVCAR-8 ovarian 36% | OVCAR-5 ovarian 58.1% | OVCAR-4 ovarian 50.5% | SK-OV-3 ovarian 29.1% | IGROV1 ovarian 49.7% | OVCAR-3 ovarian 25.5%

CCOC(=O)COc1ccc2c(c1)O/C(=C\c1ccc(O)cc1)C2=O
inactive: SR leukemia 93.8% | RPMI-8226 leukemia 119% | OVCAR-8 ovarian 105% | OVCAR-5 ovarian 102% | OVCAR-4 ovarian 108% | SK-OV-3 ovarian 117% | IGROV1 ovarian 106% | OVCAR-3 ovarian 106% | NCI/ADR-RES ovarian 108%

Cc1ccccc1OC(=O)c1cccc(Cl)c1
inactive: SR leukemia 97.3% | RPMI-8226 leukemia 98.8% | OVCAR-8 ovarian 112% | OVCAR-5 ovarian 104% | OVCAR-4 ovarian 112% | SK-OV-3 ovarian 137% | IGROV1 ovarian 104% | OVCAR-3 ovarian 109% | NCI/ADR-RES ovarian 108%

COc1ccc(C=C2c3ccccc3-c3ccccc32)cc1
inactive: SR leukemia 23.4% | RPMI-8226 leukemia 68.2% | OVCAR-8 ovarian 67.1% | OVCAR-5 ovarian 92.4% | OVCAR-4 ovarian 80.2% | SK-OV-3 ovarian 60.6% | IGROV1 ovarian 58.3% | OVCAR-3 ovarian 18% | NCI/ADR-RES ovarian 20.2%

Cc1nc(-c2ccccc2)sc1CC#N
inactive: SR leukemia 91.6% | RPMI-8226 leukemia 109% | OVCAR-8 ovarian 108% | OVCAR-5 ovarian 105% | OVCAR-4 ovarian 113% | SK-OV-3 ovarian 108% | IGROV1 ovarian 102% | OVCAR-3 ovarian 116% | NCI/ADR-RES ovarian 109%

O=[N+]([O-])c1cccc(/C=C/c2ccc3ccccc3n2)c1
inactive: SR leukemia 78.2% | RPMI-8226 leukemia 90.7% | OVCAR-8 ovarian 57.1% | OVCAR-5 ovarian 130% | OVCAR-4 ovarian 38.9% | SK-OV-3 ovarian 70.8% | IGROV1 ovarian 79.9% | OVCAR-3 ovarian 88.5% | NCI/ADR-RES ovarian 71.2%

COc1cc(C)cc2oc3oc(=O)c(C(=O)c4cc5cc(Br)ccc5o4)cc3c(=O)c12
inactive: SR leukemia 102% | RPMI-8226 leukemia 120% | OVCAR-8 ovarian 104% | OVCAR-5 ovarian 98.9% | OVCAR-4 ovarian 110% | SK-OV-3 ovarian 114% | IGROV1 ovarian 92.8% | OVCAR-3 ovarian 107% | NCI/ADR-RES ovarian 110%

O=C1Cc2c(sc3c(F)cccc23)C(c2ccccc2[N+](=O)[O-])N1 (stereo unspecified)
inactive: SR leukemia 99.4% | RPMI-8226 leukemia 95.4% | OVCAR-8 ovarian 107% | OVCAR-5 ovarian 108% | OVCAR-4 ovarian 93% | SK-OV-3 ovarian 93.1% | IGROV1 ovarian 63.5% | OVCAR-3 ovarian 97.9% | NCI/ADR-RES ovarian 106%

C=CCCC1(C)NC(=O)NC1=O (stereo unspecified)
inactive: SR leukemia 94.4% | RPMI-8226 leukemia 104% | OVCAR-8 ovarian 102% | OVCAR-5 ovarian 102% | OVCAR-4 ovarian 99.4% | SK-OV-3 ovarian 94.6% | IGROV1 ovarian 115% | OVCAR-3 ovarian 106% | NCI/ADR-RES ovarian 103%

C[C@]12CCc3c(ccc4cc(O)ccc34)[C@@H]1CC[C@H]2O
inactive: SR leukemia 74.3% | RPMI-8226 leukemia 94.6% | OVCAR-8 ovarian 103% | OVCAR-5 ovarian 107% | OVCAR-4 ovarian 96.1% | SK-OV-3 ovarian 121% | IGROV1 ovarian 110% | OVCAR-3 ovarian 94.9% | NCI/ADR-RES ovarian 101%

CCC(C)[C@H](NC(=O)NC(=O)NC(=O)CI)C(=O)OC (stereo partly specified)
active: SR leukemia -40.7% | OVCAR-3 ovarian -39.5%
inactive: RPMI-8226 leukemia 61.9% | OVCAR-8 ovarian 88.1% | OVCAR-5 ovarian 94.3% | OVCAR-4 ovarian 63.6% | SK-OV-3 ovarian 88.4% | IGROV1 ovarian 80.7% | NCI/ADR-RES ovarian 98.4%

O=C1CC(c2ccccc2)Cc2nc3ccc(Cl)cc3cc21 (stereo unspecified)
active: OVCAR-3 ovarian -29.1% | NCI/ADR-RES ovarian 7.96%
inactive: SR leukemia 13% | RPMI-8226 leukemia 29.7% | OVCAR-8 ovarian 22.4% | OVCAR-5 ovarian 26.4% | OVCAR-4 ovarian 48.7% | SK-OV-3 ovarian 47.2% | IGROV1 ovarian 16.5%

COc1ccc2nc3c(cc2c1)C(=O)CC(c1ccccc1)C3 (stereo unspecified)
inactive: SR leukemia 17.7% | RPMI-8226 leukemia 55.4% | OVCAR-8 ovarian 39% | OVCAR-5 ovarian 61.2% | OVCAR-4 ovarian 92.7% | SK-OV-3 ovarian 52.2% | IGROV1 ovarian 35.8% | NCI/ADR-RES ovarian 13.2%
active: OVCAR-3 ovarian -7.18%

CCN(CC)CCCCCCNc1cccc2cc(Br)cnc12
inactive: SR leukemia 28.4% | RPMI-8226 leukemia 68% | OVCAR-8 ovarian 80.2% | OVCAR-5 ovarian 117% | OVCAR-4 ovarian 87.5% | SK-OV-3 ovarian 111% | IGROV1 ovarian 60% | OVCAR-3 ovarian 84.2% | NCI/ADR-RES ovarian 79.9%

CC1(C)S[C@@H]2[C@H](NC(=O)[C@H](C(=O)O)c3cccs3)C(=O)N2[C@H]1C(=O)O
inactive: SR leukemia 102% | RPMI-8226 leukemia 117% | OVCAR-8 ovarian 98.7% | OVCAR-5 ovarian 100% | OVCAR-4 ovarian 112% | SK-OV-3 ovarian 105% | IGROV1 ovarian 109% | OVCAR-3 ovarian 111% | NCI/ADR-RES ovarian 102%

CC[C@]1(O)CC2CN(CCc3c([nH]c4ccccc34)[C@@](C(=O)OC)(c3cc4c(cc3OC)N(C=O)[C@H]3[C@@](O)(C(=O)OC)[C@H](OC(C)=O)[C@]5(CC)C=CCN6CC[C@]43[C@@H]65)C2)C1 (stereo partly specified)
inactive: SR leukemia 13% | RPMI-8226 leukemia 18.7% | OVCAR-8 ovarian 13.2% | OVCAR-5 ovarian 32.2% | OVCAR-4 ovarian 43% | IGROV1 ovarian 39.4% | NCI/ADR-RES ovarian 11.3%
active: SK-OV-3 ovarian 4.03% | OVCAR-3 ovarian -49.2%

O=C1/C(=C/c2cccc(OCc3ccccc3)c2)Oc2cc(OCCN3CCCCC3)ccc21
inactive: RPMI-8226 leukemia 20.8% | OVCAR-8 ovarian 92% | OVCAR-5 ovarian 81.4% | OVCAR-4 ovarian 86.2% | SK-OV-3 ovarian 121% | IGROV1 ovarian 71.5% | OVCAR-3 ovarian 86.3% | NCI/ADR-RES ovarian 82.7%
active: SR leukemia -20.5%

Cc1nn(-c2ccccc2)c(N2CCOCC2)c1-c1nc2ccc([N+](=O)[O-])cc2[nH]1
inactive: SR leukemia 87.2% | RPMI-8226 leukemia 97.6% | OVCAR-8 ovarian 102% | OVCAR-5 ovarian 108% | OVCAR-4 ovarian 98.9% | SK-OV-3 ovarian 135% | IGROV1 ovarian 111% | OVCAR-3 ovarian 110% | NCI/ADR-RES ovarian 105%

CCN(CC)c1ccc(/C=C/c2ccc3cc(C)ccc3[n+]2CC)cc1
active: SR leukemia -17.6% | RPMI-8226 leukemia -8.91% | OVCAR-8 ovarian 2.3% | SK-OV-3 ovarian -11.6%
inactive: OVCAR-5 ovarian 26.8% | OVCAR-4 ovarian 21.2% | IGROV1 ovarian 26.5% | OVCAR-3 ovarian 14.9% | NCI/ADR-RES ovarian 45.7%

COc1ccc2nc3cc(Cl)ccc3c(Nc3ccc(O)c(CN4CCCC4)c3)c2c1
inactive: OVCAR-5 ovarian 57.4% | SK-OV-3 ovarian 73.2%
active: SR leukemia 0.0468% | RPMI-8226 leukemia -25.2% | OVCAR-8 ovarian -2.17% | OVCAR-4 ovarian -4.45% | IGROV1 ovarian -26.3% | OVCAR-3 ovarian -32.1% | NCI/ADR-RES ovarian 3.27%

COc1ccc(/C=C/C(=C/c2c(O)[nH]c3cc(Br)ccc23)N=O)cc1
inactive: SR leukemia 70.2% | RPMI-8226 leukemia 123% | OVCAR-8 ovarian 104% | OVCAR-5 ovarian 110% | OVCAR-4 ovarian 101% | SK-OV-3 ovarian 114% | IGROV1 ovarian 103% | OVCAR-3 ovarian 114% | NCI/ADR-RES ovarian 111%

CCOC(=O)c1sc2nc(-c3cc(OC)c(OC)c(OC)c3)nc(N3CCOCC3)c2c1C
active: RPMI-8226 leukemia 9.94%
inactive: SR leukemia 41.8% | OVCAR-8 ovarian 44.1% | OVCAR-5 ovarian 74% | OVCAR-4 ovarian 19.7% | SK-OV-3 ovarian 56.1% | IGROV1 ovarian 50.5% | OVCAR-3 ovarian 15.5% | NCI/ADR-RES ovarian 53.9%

COc1ccc(-c2cc(-c3ccccc3)nc(SCCCCCC(=O)NO)n2)cc1
inactive: SR leukemia 21.9% | RPMI-8226 leukemia 21.2% | OVCAR-8 ovarian 36.1% | OVCAR-5 ovarian 41.4% | OVCAR-4 ovarian 80.1% | SK-OV-3 ovarian 50.3% | IGROV1 ovarian 51.7% | OVCAR-3 ovarian 65% | NCI/ADR-RES ovarian 56.9%

O=C1NC(=O)C(Cc2ccccc2)(Cc2ccccc2)N1
inactive: SR leukemia 104% | RPMI-8226 leukemia 91% | OVCAR-8 ovarian 104% | OVCAR-5 ovarian 110% | OVCAR-4 ovarian 91.2% | SK-OV-3 ovarian 98.1% | IGROV1 ovarian 115% | OVCAR-3 ovarian 98.9% | NCI/ADR-RES ovarian 101%

CCCCCN(CCCCC)CCCCCCCCN1CCCc2ccccc21
inactive: SR leukemia 21.5% | RPMI-8226 leukemia 84.1% | OVCAR-8 ovarian 89.1% | OVCAR-5 ovarian 107% | OVCAR-4 ovarian 95.9% | SK-OV-3 ovarian 106% | IGROV1 ovarian 76.4% | OVCAR-3 ovarian 72.1% | NCI/ADR-RES ovarian 92.2%

COc1ccc(C(=O)CSc2nnc(-c3cc(-c4ccccc4)nc4ccccc34)o2)cc1
inactive: SR leukemia 96.3% | RPMI-8226 leukemia 121% | OVCAR-8 ovarian 103% | OVCAR-5 ovarian 105% | OVCAR-4 ovarian 107% | SK-OV-3 ovarian 119% | IGROV1 ovarian 102% | OVCAR-3 ovarian 109% | NCI/ADR-RES ovarian 103%

CC(C)C1=NOC(=O)C1=Cc1cn(-c2ccccc2)nc1-c1ccc(Br)cc1
active: SR leukemia -23.1% | RPMI-8226 leukemia -29.6%
inactive: OVCAR-8 ovarian 80.8% | OVCAR-5 ovarian 100% | OVCAR-4 ovarian 98.8% | SK-OV-3 ovarian 99.9% | IGROV1 ovarian 72.5% | OVCAR-3 ovarian 85.4% | NCI/ADR-RES ovarian 101%

N#CC1C(=O)NC(c2ccccc2[N+](=O)[O-])c2sc3c(F)cccc3c21 (stereo unspecified)
active: OVCAR-5 ovarian -15.1% | OVCAR-4 ovarian -0.483% | IGROV1 ovarian 0.306% | OVCAR-3 ovarian -14.5%
inactive: SR leukemia 67.9% | RPMI-8226 leukemia 41.3% | OVCAR-8 ovarian 75% | SK-OV-3 ovarian 72.8% | NCI/ADR-RES ovarian 68.5%

Cn1cc(-c2noc(-c3cn(C)c4ncc(F)cc34)n2)c2cc(Br)ccc21
active: OVCAR-4 ovarian -40.3%
inactive: SR leukemia 37.1% | RPMI-8226 leukemia 87.9% | OVCAR-8 ovarian 55.2% | OVCAR-5 ovarian 64.4% | SK-OV-3 ovarian 84.4% | IGROV1 ovarian 73.3% | OVCAR-3 ovarian 38.5% | HS 578T breast 58.7% | NCI/ADR-RES ovarian 61.5%

— PubChem BioAssay (NCI)
